HIV TAR-Tat – HIV-1 TAR-Tat binding disruption; z-score (concentration not given with the values); HIV-1 TAR RNA, Tat peptide displacement FRET; hits give high values; 100,000 compounds, 0.6% hits; active means z-score of 3 or more in at least 2 runs
CDC25B-CDK2 inh – human CDC25B-CDK2/CyclinA binding inhibition; P30305+P24941; HTRF CDC25B-CDK2/CyclinA binding, anti-His/anti-Flag; hits give high values; z-score (no concentration beside the values); 94,000 compounds, 0.72% hits; in the data active means z-score above about 3.2
The depositor's hits bear a star; . = no result shown; ! = repeats disagree. Hits are enriched below; roughly 0.93% of the tested compounds scored in any of these assays.

SMILES	HIV TAR-Tat	CDC25B-CDK2 inh
CCc1nn2c(=O)cc(COc3ccc(C)c(C)c3)nc2s1	0.78	-1.48
CC1CCCN(c2cc(NC(C)C)c3c4c(onc24)-c2ccccc2C3=O)C1 (configuration not stated)	0.41	-0.58
Cc1cc2c(cc3c(SCC(=O)NCc4ccco4)nncn32)o1	27.4*	.
CCN(Cc1ccccc1)C(=O)CSc1nnc(C)n2c1cc1sccc12	3.66	.
Cc1cc2n(n1)CCCN2C(=O)Nc1ccc(Br)cc1F	1.41	.
N#Cc1c(SCC(=O)NCC2CCCO2)nc2c(c1-c1ccco1)CC/C2=C/c1ccco1 (configuration not stated)	20.4*	.
COc1ccc(N2CSC3=C(C#N)C(c4ccc(SC)cc4)CC(=O)N3C2)cc1 (configuration not stated)	-0.8	2.79
COc1cc(C2OC(c3cc(C4CC4)nc4ccccc34)=NN2C(C)=O)ccc1OC(C)=O (configuration not stated)	0.93	.
Fc1ccc(C2Nc3cccc4cccc(c34)N2)cc1	12.7*	-1.29
COc1ccc(CN2CSC3=C(C#N)C(c4ccc(Cl)cc4)CC(=O)N3C2)cc1 (configuration not stated)	-0.55	3.76*
CCCNC(=O)c1cc2n(n1)CC(C)(C(=O)NC1CCCC1)N(C)C2=O (configuration not stated)	-0.86	.
CC(CS(=O)(=O)c1ccc2c(c1)NC(=O)CS2)C(=O)NCc1ccco1 (configuration not stated)	5.27*	.
COc1ccc(OC)c(C2/C(=C(/O)c3ccc(C)cc3)C(=O)C(=O)N2c2cccnc2)c1 (configuration not stated)	0.4	5.95*
Nc1cccc2nsnc12	.	-2.09
CC(C(=O)OCc1cccc(Br)c1)N1C(=O)C(=O)c2ccccc21 (configuration not stated)	0.54	-0.56
CN(C)CCNc1cc(N2CCCCC2)c2noc3c2c1C(=O)c1ccccc1-3	16.5*	6.16*
O=C(O)c1cnc[nH]1	.	3.86*
NC(=O)Cn1c(=O)n(-c2ccc(Cl)cc2)c(=O)c2c3c(sc21)CCC3	.	-1.45
CC(CNS(=O)(=O)c1cc(F)ccc1CN1C(=O)c2cccnc2C1=O)c1ccccc1 (configuration not stated)	-0.4	.
Cc1ccc(CN(C(=O)c2cc(-c3ccc(Cl)cc3)on2)C2CCS(=O)(=O)C2)o1 (configuration not stated)	1.62	-1.07
CC(C)Cn1cc(NC(=O)N2CCc3ccccc32)c2ccccc2c1=O	2.76	.
Cc1cc(CN2C(=O)NC(C)(C)C2=O)c(C)cc1CN1C(=O)NC(C)(C)C1=O	.	-0.17
CC(=O)N1c2ccc(S(=O)(=O)N3CCOCC3)cc2CC1C(=O)NCCN1CCN(C)CC1 (configuration not stated)	0.51	.
CCOC(=O)c1c(N)sc(SSc2sc(N)c(C(=O)OCC)c2C)c1C	.	4.41*
Fc1ccccc1-c1ccc(-c2nn3c(-c4ccco4)nnc3s2)o1	19.9*	-0.12
SMILES	HIV TAR-Tat	CDC25B-CDK2 inh
O=C(O)C1Nc2c(O)cccc2C2C=CCC12 (configuration not stated)	.	3.8
COc1cccc(OC)c1C(=O)NN	.	-2.14
CN1CCN(c2cc(Nc3ccc(N(C)C)cc3)c3c4c(onc24)-c2ccccc2C3=O)CC1	-1.16	-0.4
Cc1c(C(=O)N2CCC(N3CCCCC3)CC2)sc2nc3n(c(=O)c12)CCCCC3	0.99	.
O=C(O)CCCc1nnc2c(=O)n(-c3ccc(F)cc3)ccn12	1.16	-1.23
CCOC(=O)Cc1cc(=O)n2[nH]c(-c3ccco3)nc2n1	1.75	13.2*
COc1ccc2ccccc2c1C1CC(=O)N2CN(c3ccc(F)cc3)CSC2=C1C#N (configuration not stated)	0.3	2.64
Cc1ccc2nc(Nc3ccc(Cl)cc3)c3nnnn3c2c1	-0.03	-1.58
CSc1cccc(NC(=O)C2CC3CSCN3C23C(=O)N(C)c2ccccc23)c1 (configuration not stated)	1.11	.
O=S(=O)(Nc1cccc(-c2ccno2)c1)c1ccc(-c2cnc(C3CC3)o2)cc1	0.9	.
O=C(O)c1ccc2nc(-c3ccccc3)c(-c3ccccc3)nc2c1	1.38	1.33
CCC(C)N(CCNC(=O)c1nn(C)c2c1CSc1ccccc1-2)Cc1ccco1 (configuration not stated)	0.95	6.15
CCOc1cc(C2CC(=O)Nc3nc(SCc4ccccc4C)[nH]c(=O)c32)ccc1O (configuration not stated)	1.76	-0.18
O=C1c2ccccc2-c2onc3c(N4CCCC4)cc(NCCO)c1c23	-5.86	-1.05
Cc1cccn2c(=O)c3cc(C(=O)N(C)Cc4ccccc4)n(C)c3nc12	-0.33	.
CCN(CC)CCNc1cc(C)nc2cc(-c3ccc(OC)c(OC)c3)nn12	3.95*	1.72
COc1ccc(-c2noc(-c3nnn(-c4cc(C)ccc4OC)c3N)n2)cc1	1.97	.
Cc1ccc(-c2noc(-c3ccccc3O)n2)cc1	.	-2.41
O=c1c(-c2ccccc2)c(C(F)(F)F)oc2c(CN3CCCC3)c(O)ccc12	0.65	15.3*
Cc1ccc(C)c(N2CCN(c3c(-c4ccc(C)c(C)c4)c(=O)c3=O)CC2)c1	12.9*	.
COc1ccc(-c2cc3nc(C)cc(NCC(C)C)n3n2)cc1OC	2.6	-0.86
CCOC(=O)C1=C(C)Nc2nc3ccccc3n2C1/C=C/c1ccccc1 (configuration not stated)	0.56	-0.71
Cc1cc(C)cc(OCC(=O)N2N=C(CC(C)C)CC2(O)C(F)(F)F)c1 (configuration not stated)	.	-1.51
Cc1ccc(CN(C(=O)c2cc(=O)c3cc(Cl)ccc3o2)C2CCS(=O)(=O)C2)cc1 (configuration not stated)	0.69	-0.43
COc1ccc(-c2noc(-c3nnn(-c4ccc(OC)cc4)c3N)n2)cc1	1.02	.
SMILES	HIV TAR-Tat	CDC25B-CDK2 inh
O=C(CSc1nc(-c2ccccc2F)nc2cc(=O)[nH]n12)NCCCc1ccccc1	-0.29	.
COc1ccc(-c2cc(C3CCN(c4nc(N)c5cc(OC)c(OC)cc5n4)CC3)[nH]n2)cc1OC	.	19.8*
Nc1ccc2nc(-c3ccc(Cl)cc3)[nH]c2c1	5.14*	-1.99
O=C(NCc1ccc2c(c1)OCO2)C1=NS(=O)(=O)c2ccccc2N1	-0.23	.
COc1cc(-c2oc3cc(O)cc(O)c3c(=O)c2OC[C@@H]2OC(O[C@@H]3O[C@@H](C)[C@H](O)[C@@H](O)[C@H]3O)[C@@H](O)[C@H](O)[C@@H]2O)ccc1O (some centres not stated)	4.95	.
COc1ccc(NS(=O)(=O)c2ccc(NS(=O)(=O)c3ccc(Cl)cc3)cc2)cc1	-0.37	0.47
CN1CCc2cc(O)c(O)cc2C1Cc1ccc(O)c(O)c1 (configuration not stated)	38.1*	.
CSc1ccc(/C=C/c2nc(=O)c3ccccc3o2)cc1	-0.65	-0.74
CN1CCN(c2cc(NCCN3CCCC3)c3c4c(onc24)-c2ccccc2C3=O)CC1	-3.53	-2.16
COC(=S)Nc1cccc(C(F)(F)F)c1	.	-1.75
CNc1nc2[nH]c(=O)cc(O)c2s1	-1.51	1.8
C=C(C)C(CCC=C(C)C)C12C[C@@H](CC=C(C)C)C(C)(C)C(CC=C(C)C)(C(=O)/C(=C(/O)c3ccc(O)c(O)c3)C1=O)C2=O (some centres not stated)	8.27*	.
CCCN1C(=O)C2(/C(=C(/O)c3ccc(C)c(F)c3)C(=O)C(=O)N2CC2CCCO2)c2ccccc21 (configuration not stated)	-0.71	-0.53
COc1ccc(C2CC(=O)N3CN(c4ccc(CCO)cc4)CSC3=C2C#N)cc1 (configuration not stated)	0.63	6.01*
Oc1ccc(Cc2ccc(O)c3ncccc23)c2cccnc12	1.92	-3.78

Screening data: PubChem BioAssay, Center for Chemical Genomics, University of Michigan
